Whole data set: some 5,400 compounds, median “IFI” near 2, cut for the highest 2% near 22. The sample holds the highest values, similar compounds and a random draw of the others, so the mix is not that of the screen.
Test: NOVARTIS: Inhibition Frequency Index (IFI) - the number of HTS assays where a compound showed > 50% inhibition/induction, expressed as a percentage of the number of assays in which the compound was tested.
Assay type: functional
`Cc1ccc(S(=O)(=O)N=C2C=C(Sc3nc4ccccc4[nH]3)C(=O)c3ccccc32)cc1` gave an IFI of 12.7%.
Work on `O=S(=O)(NCCCCNc1ccnc2cc(Cl)ccc12)c1ccc(F)cc1` yielded an IFI of 1.85%.
For `CSc1oc(C(C)(C)C)nc1[P+](c1ccccc1)(c1ccccc1)c1ccccc1`, the IFI was 23.2%.
Compound `COCCN1C(=O)c2ccccc2C(C(=O)Nc2cccc(C(F)(F)F)c2)C1c1cccs1` (stereo not drawn) has an IFI of 9.09%.
With `CC[n+]1c(/C=C2\Sc3ccccc3N2CCO)ccc2cc(C)ccc21` the IFI was 6.35%.
For `C[n+]1c2ccccc2nc2ccc(NCCc3cnc[nH]3)cc21`, the IFI was 15.4%.
`Cn1c2c([n+](C)c1CCl)C(=O)c1ccccc1C2=O` showed an IFI of 35.7%.
With `Nc1ccc(-c2nc3cc(-c4ccc5[nH]c(-c6ccc(N)cc6)nc5c4)ccc3[nH]2)cc1` the IFI was 27.3%.
With `CC(C)(C)CC(=O)NCc1ccc(OC2CCN(CC(c3ccccc3)c3ccccc3)CC2)cc1` the IFI was 7.04%.
With `COc1ccc(NC(=O)CCCCCn2c(SCc3cc(=O)oc4cc(O)ccc34)nc3ccsc3c2=O)cc1` the IFI was 0%.
For `CCN1C(=Cc2sc3ccc(Cl)cc3[n+]2CC)C=Cc2cc(OC)ccc21`, the IFI was 15.4%.
`Nc1nc(Nc2cccc(Cl)c2)n[nH]1` showed an IFI of 1.07%.
Work on `c1cc2cc(CN3CCc4nc(N5CCCCC5)sc4C3)ccc2[nH]1` yielded an IFI of 4.17%.
In the case of `CCN1/C(=C/c2cccc[n+]2C)C=Cc2ccc(C)cc21`, the IFI was 7.79%.
Compound `NS(=O)(=O)c1ccc(CCNC(=O)/C=C/c2ccc3c(c2)OCO3)cc1` has an IFI of 0%.
Compound `CCN1CCN(c2c(C(=O)c3ccccc3)cnc3cc(OC)c(OC)cc23)CC1` has an IFI of 2.22%.
`O=C(Nc1c2ccccc2nc2ccccc12)c1cc(Cl)ccc1O` gave an IFI of 3.03%.
With `CCOC(=O)C1CCN(C(=O)c2cc(C(C)(C)C)nn2Cc2ccc(Cl)cc2Cl)CC1` the IFI was 1.63%.
`O=C1Cc2c([nH]c3ccc(OCc4ccccc4)cc23)C2CC=CCC12` (stereo not drawn) showed an IFI of 0%.
`COc1cc(NC(C)CCCN(Cc2ccc(F)cc2)C(=O)CCc2ccccc2)c2ncccc2c1` (stereo not drawn) gave an IFI of 1.71%.
With `Cc1oc2c(c1C(=O)NCC1CCCO1)C(=O)c1ccccc1C2=O` (stereo not drawn) the IFI was 17%.
`COC(=O)c1cn([C@H]2C[C@@H](C(=O)NCc3ccc(OC)cc3)N(Cc3ccsc3)C2)nn1` showed an IFI of 1.98%.
Compound `CC(=O)NCCc1ccc(O)cc1` has an IFI of 1.48%.
Work on `O=C1C(Nc2ccc(O)cc2)=CC(=NS(=O)(=O)c2cccs2)c2ccccc21` yielded an IFI of 23.1%.
With `CCN(CC)c1ccc(C=NNC(=O)c2ccc(Nc3nc(-c4ccccc4)cs3)cc2)c(O)c1` the IFI was 27.3%.
With `c1cn2c(-c3ccc(N4CCOCC4)cc3)cnc2c(NCc2ccc3c(c2)OCO3)n1` the IFI was 0%.
`COc1cccc(-c2ccc(O)c(CN(C)CC(O)c3ccccc3)c2)n1` (stereo not drawn) showed an IFI of 2.56%.
`CC[n+]1c(/C=C2\C=Cc3cc(C)ccc3N2C)ccc2cc(C)ccc21` showed an IFI of 15.4%.
For `CN(C)c1ccc(/C=C/C(=O)NC(=O)c2ccccc2O)cc1`, the IFI was 10.6%.
With `O=C(Nc1cccc(Oc2ccccc2)c1)NC(CN1CCCC1)c1ccccc1` (stereo not drawn) the IFI was 7.04%.
In the case of `CCCCN(C)Cc1cc(-c2cccc(OC)n2)ccc1O`, the IFI was 3.42%.
Work on `COc1cc(C2C(C(=O)OCC(C)C)=C(C)NC3=C2C(=O)CC(c2ccccc2)C3)cc(Br)c1O` (stereo not drawn) yielded an IFI of 4.65%.
With `CCOc1cc(-c2nc3c(=O)n(C)c(=O)nc-3n(C)n2)ccc1OC(C)C` the IFI was 30.8%.
`Oc1ccccc1-c1nc2sc(-c3ccccc3O)nc2s1` gave an IFI of 11%.
In the case of `Cc1ccc(CNC(=O)C2CNCC2c2ccc(C(F)(F)F)cc2)cc1` (stereo not drawn), the IFI was 2.82%.
`CC(=O)N(C)C1=C(N2CCCCCC2)C(=O)c2ccccc2C1=O` showed an IFI of 22.5%.
For `CCN1C(=Cc2sc3ccc(O)cc3[n+]2CC)C=Cc2cc(C)ccc21`, the IFI was 15.4%.
With `CCN(CC)S(=O)(=O)c1ccc(-c2csc(Nc3ccc(C)c(C)c3)n2)cc1` the IFI was 4.71%.
In the case of `Cc1ccc(CSCc2ccc(C(=O)NC3CC3)o2)cc1`, the IFI was 0%.
`CCc1c2ccc(C)n2cc[n+]1CC` gave an IFI of 6.02%.
In the case of `COc1ccc(-c2n(C)c3ccccc3[n+]2CC(=O)OC2CC(C)CCC2C(C)C)cc1` (stereo not drawn), the IFI was 22.7%.
Compound `c1ccc(CSc2scnc2[P+](c2ccccc2)(c2ccccc2)c2ccccc2)cc1` has an IFI of 27.8%.
Work on `CC[n+]1c(/C=C(C)/C=C2\Sc3ccccc3N2CCO)sc2ccccc21` yielded an IFI of 7.69%.
`CN(/C=C/C1=[N+](C)c2ccc(Cl)cc2C1(C)C)c1ccccc1` showed an IFI of 0%.
`COc1ccc(S(=O)(=O)N=C2C=C(Nc3ccccc3OC)C(=O)c3ccccc32)cc1` showed an IFI of 23.1%.
`CCCCCC[P+](N(CCC)CCC)(N(CCC)CCC)N(CCC)CCC` gave an IFI of 29.1%.
Work on `COc1ccc2c(c1)C(C)(CC#N)C(=O)N2C` (stereo not drawn) yielded an IFI of 1.51%.
For `COc1ccc(NC(=O)C2c3ccccc3C(=O)N(C3CCCC3)C2c2cccs2)cc1Cl` (stereo not drawn), the IFI was 6.25%.
With `CSc1oc(-c2ccccc2)nc1C(N)=O` the IFI was 0%.
In the case of `c1ccc(C2=NN(c3ccccc3)C(c3ccc4c(c3)OCO4)N2c2ccc(N3CCOCC3)cc2)cc1` (stereo not drawn), the IFI was 23.1%.
`CCN(CC)c1scc(-c2ccc(Br)cc2)[s+]1` gave an IFI of 7.69%.
In the case of `Cc1cc(S(=O)(=O)NC(Cc2ccc([N+](=O)[O-])cc2)C(=O)O)c(Cl)cc1Cl` (stereo not drawn), the IFI was 1.03%.
`Clc1ccc(Nc2nc3nonc3nc2Nc2ccc(Cl)c(Cl)c2)cc1Cl` showed an IFI of 7.14%.
`Cc1ccc(-c2c[n+](-c3ccccc3)c3n2CCCS3)cc1` showed an IFI of 7.69%.
With `CCCN(CCC)[P+](CCC)(c1ccc([P+](CCC)(N(CCC)CCC)N(CCC)CCC)cc1)N(CCC)CCC` the IFI was 3.7%.
Compound `COc1ccc(CCNc2nc(NCCCn3ccnc3)ncc2C(=O)NCC(C)C)cc1OC` has an IFI of 1.92%.
Compound `Cc1ccc(Cn2c(N3CCC(C(=O)NCc4ccccn4)CC3)nc3ccccc32)cc1` has an IFI of 0%.
With `CCCOC(=O)C1=C(C)NC2=C(C(=O)CC(c3ccc(Cl)cc3)C2)C1c1ccc(Br)cc1` (stereo not drawn) the IFI was 3.57%.
`Cc1cc(Nc2cccc3ccccc23)nc(Nc2cccc3ccccc23)n1` showed an IFI of 0%.
With `CC[C@H](C)C[C@H]1CC[C@](O)([C@](C)(O)C(=O)N[C@@H]2C(=O)N3NCCC[C@@H]3C(=O)N(O)[C@@H](C)C(=O)NCC(=O)N3NCCC[C@H]3C(=O)N(O)[C@H](C)C(=O)O[C@H]2C(C)C)O[C@@H]1C` the IFI was 34.4%.
In the case of `C=CCSC1=NC2(CC(c3ccccc3)c3cc(Cl)c(O)cc3O2)CC(C)(C)N1` (stereo not drawn), the IFI was 0%.
Work on `O=C(Cc1ccccc1)Nc1ccc(C(=O)Nc2ccc(-c3nc4ccc(NC(=O)c5ccc(NC(=O)Cc6ccccc6)cc5)c(Cl)c4[nH]3)cc2)cc1` yielded an IFI of 7.58%.
Compound `O=C(COc1ccccc1Cl)OCc1cc(=O)n2nc(C3CC3)sc2n1` has an IFI of 0%.

From ChEMBL document CHEMBL1156829
